# The whole screen tested about 340,000 compounds, of which about 1,000 (0.29%) were called active. No stated cut-off is given here; in the data, inconclusive means inhibition above about 29% without an active follow-up result; inactive means below that. Not all results are given here. Measured potencies and affinities stand elsewhere.
# Target: Genome polyprotein (Dengue virus type 2 (strain 16681-PDK53)) (UniProt P29991)
# Test: Dengue-2 NS5 methyltransferase inhibitors, primary screen, biochemical, confirmation dose response (AID 588689)
# Settings: Dengue-2 NS5 methyltransferase capping enzyme assay, at 25 µM, stronger effect = higher value
# [1] = measured here: pilot screen replicate inhibition
Compound,inhibition,inhibition [1]
CSc1nnc(C)c(=O)n1COC(=O)COc1ccc2ccccc2c1,3.64% (inactive),
COc1ccc(-c2c(C#Cc3ccc(N(C)C)cc3)c3ccccc3n2C)cc1,6.35% (inactive),
Cc1nc2c(-c3ccccc3)c(C)nn2c(N)c1-c1ccccc1,-5.49% (inactive),
Cc1cc(-c2ccc([N+](=O)[O-])cc2)nc2ccccc12,0% (inactive),
C[C@@]12C(=O)Nc3cc(F)c(F)cc3C(=O)N1[C@H]1c3cc(Cl)ccc3OC[C@@H]1[C@@H]2c1ccccc1,2.81% (inactive),
Cc1cc(C)c2[nH]c(=O)c(C(c3nnnn3Cc3ccc4c(c3)OCO4)N3CCCCC3)cc2c1 (stereo not given),9.03% (inactive),
Cc1cc(C)c(NC(=O)CN2C(=O)NC3(CCCCC3)C2=O)c(C)c1,-3.21% (inactive),
Cc1cccc(NC(=O)CN(C)S(=O)(=O)c2ccc(-c3ccc(=O)[nH]n3)s2)c1C,-3.18% (inactive),
CC(=O)CC(=O)NC1CCc2ccccc21 (stereo not given),-2.7% (inactive),
CC1=CC(=O)C(C(C)C)=C/C1=N/OS(=O)(=O)c1ccccc1,-4.66% (inactive),
CCOc1ccc(C(=O)c2ccccc2C(=O)O)cc1OCC,-7.73% (inactive),
CC1(C)SC(=S)N(/N=C/c2ccccc2)C1N(O)C(=O)Nc1ccc([N+](=O)[O-])cc1 (stereo not given),-1.56% (inactive),
CC(=O)N(C1=C(O)c2ccccc2C(=O)C1=O)C1CCCCC1,4.86% (inactive),
CC(=O)N(c1ccccc1)C1CCCC1,-5.78% (inactive),
COc1ccccc1N(C(C)=O)c1nc(C)cc(C)c1C#N,-9.48% (inactive),
COc1ccccc1N(/N=C1\Sc2ccccc2C1=O)C(C)=O,0.77% (inactive),
CC(=O)N(C1=C(N)C(=O)c2ccccc2C1=O)c1ccccc1,-4.08% (inactive),
CC(=O)N(C1=C(N2CCOCC2)C(=O)c2ccccc2C1=O)c1ccc(C(=O)O)cc1,24.1% (inactive),
CC(C)CCCN1C(Nc2ccccc2)=NC[C@@H]1C,-8.02% (inactive),
O=C(COC(=O)/C=C/c1ccc(C(F)(F)F)cc1)NCc1ccco1,1.3% (inactive),
COc1ccccc1NC(=O)CN1C(=O)COc2ccc(S(=O)(=O)N3CCCCCC3)cc21,-3.55% (inactive),
COc1cccc(C(=O)Nn2c(-c3cccs3)nc3ccccc3c2=O)c1OC,-3.56% (inactive),
O=C(NCc1ccccn1)c1ccc(Cn2cc(C(F)(F)F)ccc2=O)cc1,-5.74% (inactive),

Compound,inhibition,inhibition [1]
Cn1c(=O)c2c(ncn2CC(=O)N2CCc3ccccc3C2)n(C)c1=O,-0.55% (inactive),
Cc1ccc([C@H]2C(C(=O)O)=CC[C@@H](c3ccc(Cl)cc3)N2S(=O)(=O)c2ccc(C)cc2)cc1,23.2% (inactive),7.95%
CCc1ccc([C@@H]2CC=C(C(=O)O)[C@H](c3ccccc3)N2S(=O)(=O)c2ccc(C)cc2)cc1,15.1% (inactive),
CCCCC[C@@H]1C=C(C(=O)O)[C@H](c2ccc(C)cc2)N1S(=O)(=O)c1ccc(C)cc1,10.4% (inactive),
CCCC[C@@H]1C=C(C(=O)O)[C@H](c2ccc(Cl)cc2)N1S(=O)(=O)c1ccc(C)cc1,9.27% (inactive),1.23%
Cc1ccc(S(=O)(=O)N2[C@@H](c3ccccc3)C(C(=O)O)=CC[C@H]2c2ccc(Cl)cc2)cc1,13.2% (inactive),
CCc1ccc([C@@H]2CC=C(C(=O)O)[C@H](c3ccc(F)cc3)N2S(=O)(=O)c2ccc(C)cc2)cc1,15.9% (inactive),
Cn1ncc([N+](=O)[O-])c1C(=O)Nc1cccc2ccccc12,-4.99% (inactive),
CC(C)CN(C(=O)COC(=O)CCCc1c[nH]c2ccccc12)c1c(N)n(Cc2ccccc2)c(=O)[nH]c1=O,1.62% (inactive),
Clc1ccc(OCCn2cnc(Cl)c2Cl)cc1,2.87% (inactive),
Cc1cccn2cc(CCNC(=O)c3ccc(Br)o3)nc12,3.48% (inactive),
O=C1COCCOCCOCCOCC(=O)NCCN1,-2.15% (inactive),
CCOC(=O)C1=CN(Cc2ccco2)S(=O)(=O)N(C)C1c1ccc(C(F)(F)F)cc1 (stereo not given),-11.6% (inactive),-0.605%
O=C(CSc1nnc(Cc2ccccc2)o1)NCCN1C(=O)CSC1=O,-7.38% (inactive),
CCc1ccc(/C=C(/C#N)C(N)=S)s1,0% (inactive),
CCCCc1ccc(/C=C(\C#N)C(N)=S)s1,0% (inactive),
Cc1ccc(N2C(=O)CC(Nc3ccc(Cl)c(S(=O)(=O)N(C)C)c3)C2=O)c(C)c1 (stereo not given),-11.6% (inactive),
Cc1ccc(S(=O)(=O)NCCOCCNS(=O)(=O)c2ccc(C)cc2)cc1,-4.78% (inactive),
CC(C)C(C(=O)O)N1C(=O)/C(=C/c2cccn2C)SC1=S (stereo not given),-19.5% (inactive),
CC(/C=C1\SC(=S)N(NC(=O)c2ccncc2)C1=O)=C\c1ccccc1,21.6% (inactive),
CC(C)C(C(=O)O)N1C(=O)/C(=C/C=C/c2ccco2)SC1=S (stereo not given),42.9% (inactive),
CC(/C=C1\SC(=S)N(CCC(=O)Nc2ccc(O)cc2)C1=O)=C\c1ccccc1,1.3% (inactive),
CC(/C=C1\SC(=S)N(CC(=O)N2CCN(c3ccccc3)CC2)C1=O)=C\c1ccccc1,-0.73% (inactive),

Compound,inhibition,inhibition [1]
CCC(C(=O)O)N1C(=O)/C(=C/c2cccn2C)SC1=S (stereo not given),-25.5% (inactive),
CC(/C=C1\SC(=S)N(CC(=O)O)C1=O)=C\c1ccccc1,26% (inactive),
CCOC(=O)c1c(C)[nH]c(C(=O)OCC(=O)NC2(C#N)CCCCC2)c1C,-11.6% (inactive),
O=c1n(Cc2ccccc2F)c2ccccc2n1Cc1ccccc1F,-3.2% (inactive),
FC(F)(F)c1ccccc1/C=N/n1c(C2CCCCC2)n[nH]c1=S,10.6% (inactive),
COc1ccc(N=C2SC(C(=O)O)CC(=O)N2C)cc1 (stereo not given),0.68% (inactive),
COc1cccc(NC(=O)CN(C)C(=O)c2cccc(S(=O)(=O)N3CCN(c4ccccc4)CC3)c2)c1,-6.1% (inactive),
O=C(COc1ccc(S(=O)(=O)N2CCCCC2)cc1)NCC1CCCO1 (stereo not given),-5.9% (inactive),
Cc1nnc(NCCc2ccccc2)c2ccccc12,-6.68% (inactive),
O=C(/C=C/c1cccc([N+](=O)[O-])c1)OCC(=O)N1CCN(C(=O)c2ccco2)CC1,0.39% (inactive),
COc1cccc(NC(=O)C2CCCN2C(=O)Nc2ccccc2F)c1 (stereo not given),-4.94% (inactive),
Oc1ccc2ccccc2c1CN1CCN(C/C=C/c2ccccc2)CC1,-14.3% (inactive),
CC(/C=C1\SC(=S)N(CCCC(=O)Nc2ccc(C(=O)O)cc2)C1=O)=C\c1ccccc1,11.7% (inactive),
O=C(O)c1ccc(N2C(=O)/C(=C/C=C/c3ccccc3)SC2=S)cc1,16% (inactive),
COc1ccc(NC(=O)CN(C)C(=O)c2cccc(S(=O)(=O)N3CCN(C)CC3)c2)cc1,-5.07% (inactive),
CCOC(=O)c1c(NC(=O)C2C3C=CC(C3)C2C(=O)O)sc2c1CCC(C)C2 (stereo not given),-2.91% (inactive),
CCOC(=O)c1c(NC(=O)C2C3C=CC(C3)C2C(=O)O)sc2c1CC(C)CC2 (stereo not given),7.29% (inactive),
CCOC(=O)c1c(NC(=O)C2C3CCC(O3)C2C(=O)O)sc2c1CCC(CC)C2 (stereo not given),4.42% (inactive),
CCOC(=O)c1c(NC(=O)C2C3C=CC(C3)C2C(=O)O)sc2c1CCCC2 (stereo not given),4.37% (inactive),
COc1cc2c(cc1OC)C(C(N)=O)NCC2 (stereo not given),0.81% (inactive),
O=C(CN1CCN(c2ccccc2F)CC1)c1ccc(O)c(O)c1,6.62% (inactive),
CNS(=O)(=O)c1cccc(C(=O)OCC(=O)Nc2ccc(OC)cc2[N+](=O)[O-])c1,6.24% (inactive),
CCC(=O)Nc1cc(Cl)ccc1C(=O)O,-5.46% (inactive),

Compound,inhibition,inhibition [1]
COc1ccc(NC(=O)Cc2ccc(Cl)cc2Cl)cn1,-4.71% (inactive),
COc1ccc(Nc2ccc(Cl)cc2)c(C(=O)O)c1,9.44% (inactive),
CCCCC(=O)Nc1cc(Cl)ccc1C(=O)O,1.56% (inactive),
CC(C)(C)c1ccc(S(=O)(=O)N2CCN(c3ncccn3)CC2)cc1,-5.15% (inactive),
O=C(OCCCOC(=O)c1cc[n+]([O-])cc1)c1cc[n+]([O-])cc1,-7.73% (inactive),
CN(C)/C=C1\C(=O)N(c2ccc(Oc3ccccc3)cc2)CS1=O (stereo not given),-8.86% (inactive),4.42%
C=CCN1C(=O)C(Cc2ccc(F)cc2)S/C1=N/N=C/c1cccs1 (stereo not given),-3.47% (inactive),
Cc1cccc(C(=O)Nc2sc3c(c2C(=O)O)CCCC3)c1,2.61% (inactive),
O=C(Nc1sc2c(c1C(=O)O)CCC2)c1cccc(Cl)c1,15.2% (inactive),
CC(=O)c1cccc(NC(=O)C23CC4CC(C2)CC(n2cncn2)(C4)C3)c1,-0.64% (inactive),
NCCCC[C@@H](C(=O)NCCCCCCCCCCC(=O)N1CCNCC1)n1cc(CCCC(=O)O)nn1,-0.8% (inactive),
Cc1cc2ccccc2n2c(SCC(=O)N3CCOCC3)nnc12,-8.09% (inactive),
COc1ccc(CNC(=O)C(C)OC(=O)CCN2C(=O)C3CC=CCC3C2=O)cc1 (stereo not given),2.89% (inactive),
CC1Cc2ccccc2N1C(=O)CSc1ncccn1 (stereo not given),-4.43% (inactive),
COc1cc(Br)cc(/C=C/c2ccc3cccc(O)c3n2)c1OC,13.2% (inactive),
C=CCOc1ccc(/C=C\c2nc(O)c([N+](=O)[O-])c(=O)[nH]2)cc1OC,0.57% (inactive),
COc1ccc2cc(/C=N/NC(=O)CSCc3ccc([N+](=O)[O-])cc3)c(Cl)nc2c1,4.46% (inactive),
CSc1nnc2c(n1)OC1(Nc3ccccc3-2)C(=O)Nc2ccccc21 (stereo not given),3.9% (inactive),
Cc1ccc(SCc2[nH]nc3c2C2(C(=O)Nc4ccc(F)cc42)C(C#N)=C(N)O3)cc1 (stereo not given),2.51% (inactive),3.94%
CCSc1nnc2c(n1)OC(C)(C)Nc1ccccc1-2,-5.52% (inactive),
c1ccc(CSc2nnc3c(n2)OC(c2ccco2)Nc2ccccc2-3)cc1 (stereo not given),-0.8% (inactive),
